This passage reports inhibition results from ChEMBL document CHEMBL1961873, “Compounds: GSK PKIS; Assays: Nanosyn kinase panel” (2012).

The target of test [1] is Dual specificity protein kinase CLK3 (Homo sapiens) (UniProt P49761). Particulars: at 1 µM.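 Note: each value is the mean inhibition of CLK3.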
The target of test [2] is Dual specificity tyrosine-phosphorylation-regulated kinase 1A (Homo sapiens) (UniProt Q13627). Particulars: at 0.1 µM.
The target is the same in test [3]. Particulars: at 1 µM.
For test [4], the target named is Dual specificity tyrosine-phosphorylation-regulated kinase 1B (Homo sapiens) (UniProt Q9Y463). Conditions: at 0.1 µM.
Test [5] shares this target. Conditions: at 1 µM.
Test [6] concerns the target T1, Dual specificity tyrosine-phosphorylation-regulated kinase 2 (Homo sapiens) (UniProt Q92630).
T1 sequence (whole entry): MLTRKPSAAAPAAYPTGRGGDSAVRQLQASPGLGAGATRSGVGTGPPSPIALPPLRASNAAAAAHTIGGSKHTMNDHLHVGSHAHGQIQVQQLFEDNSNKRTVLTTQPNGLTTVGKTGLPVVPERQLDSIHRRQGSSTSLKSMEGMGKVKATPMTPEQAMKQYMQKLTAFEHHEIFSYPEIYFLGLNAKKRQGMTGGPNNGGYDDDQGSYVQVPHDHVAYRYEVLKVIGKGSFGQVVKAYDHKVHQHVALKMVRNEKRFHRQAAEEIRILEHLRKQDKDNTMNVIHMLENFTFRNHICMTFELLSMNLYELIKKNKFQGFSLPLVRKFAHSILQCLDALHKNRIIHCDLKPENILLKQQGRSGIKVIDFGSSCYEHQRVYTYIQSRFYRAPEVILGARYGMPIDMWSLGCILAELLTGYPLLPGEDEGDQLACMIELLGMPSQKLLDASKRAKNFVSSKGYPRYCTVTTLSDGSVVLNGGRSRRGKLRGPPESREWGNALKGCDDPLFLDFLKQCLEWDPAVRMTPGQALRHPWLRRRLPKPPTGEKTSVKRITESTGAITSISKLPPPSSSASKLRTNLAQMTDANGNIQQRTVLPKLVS
Particulars: at 0.1 µM.

Test [7] concerns the target T1, Dual specificity tyrosine-phosphorylation-regulated kinase 2 (Homo sapiens). Conditions: at 1 µM.
In test [8] the target is Glycogen synthase kinase-3 alpha (Homo sapiens) (UniProt P49840). Particulars: at 0.1 µM.
The target is the same in test [9]. Conditions: at 1 µM.
The target in test [10] is Glycogen synthase kinase-3 beta (Homo sapiens) (UniProt P49841). Particulars: at 0.1 µM.
Test [11] has the same target. Particulars: at 1 µM.
Test [12] addresses Homeodomain-interacting protein kinase 1 (Homo sapiens) (UniProt Q86Z02). Conditions: at 0.1 µM.
Test [13] shares this target. Particulars: at 1 µM.
In test [14] the target is T2, Homeodomain-interacting protein kinase 4 (Homo sapiens) (UniProt Q8NE63).
T2 sequence (whole entry): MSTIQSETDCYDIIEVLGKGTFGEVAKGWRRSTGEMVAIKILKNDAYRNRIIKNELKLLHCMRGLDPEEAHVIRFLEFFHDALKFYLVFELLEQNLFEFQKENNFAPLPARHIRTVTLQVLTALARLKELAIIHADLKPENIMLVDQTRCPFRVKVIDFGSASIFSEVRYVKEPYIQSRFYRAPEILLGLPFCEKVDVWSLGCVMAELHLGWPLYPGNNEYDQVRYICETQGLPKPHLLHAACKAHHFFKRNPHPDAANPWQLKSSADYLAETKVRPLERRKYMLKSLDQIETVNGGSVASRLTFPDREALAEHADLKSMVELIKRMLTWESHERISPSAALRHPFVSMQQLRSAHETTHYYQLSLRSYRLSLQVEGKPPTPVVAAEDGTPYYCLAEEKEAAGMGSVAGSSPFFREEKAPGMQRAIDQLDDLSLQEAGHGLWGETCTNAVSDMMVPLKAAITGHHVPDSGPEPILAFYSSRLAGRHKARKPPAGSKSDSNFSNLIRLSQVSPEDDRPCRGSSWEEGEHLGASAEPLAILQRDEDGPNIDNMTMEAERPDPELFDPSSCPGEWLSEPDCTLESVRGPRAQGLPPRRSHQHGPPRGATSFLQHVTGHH
Conditions: at 0.1 µM.

The target in test [15] is T2, Homeodomain-interacting protein kinase 4 (Homo sapiens). Conditions: at 1 µM.
For test [16], the target named is Mitogen-activated protein kinase 9 (Homo sapiens) (UniProt P45984). Particulars: at 0.1 µM.
The target is the same in test [17]. Particulars: at 1 µM.
Test [18] deals with Mitogen-activated protein kinase 1 (Homo sapiens) (UniProt P28482). Conditions: at 0.1 µM.
Test [19] has the same target. Conditions: at 1 µM.
The target in test [20] is Mitogen-activated protein kinase 3 (Homo sapiens) (UniProt P27361). Particulars: at 0.1 µM.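 Note: each value is a mean inhibition figure.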

Structures are written as SMILES.

Glycogen synthase kinase-3 beta (Homo sapiens), sequence (P49841 whole entry, looked up): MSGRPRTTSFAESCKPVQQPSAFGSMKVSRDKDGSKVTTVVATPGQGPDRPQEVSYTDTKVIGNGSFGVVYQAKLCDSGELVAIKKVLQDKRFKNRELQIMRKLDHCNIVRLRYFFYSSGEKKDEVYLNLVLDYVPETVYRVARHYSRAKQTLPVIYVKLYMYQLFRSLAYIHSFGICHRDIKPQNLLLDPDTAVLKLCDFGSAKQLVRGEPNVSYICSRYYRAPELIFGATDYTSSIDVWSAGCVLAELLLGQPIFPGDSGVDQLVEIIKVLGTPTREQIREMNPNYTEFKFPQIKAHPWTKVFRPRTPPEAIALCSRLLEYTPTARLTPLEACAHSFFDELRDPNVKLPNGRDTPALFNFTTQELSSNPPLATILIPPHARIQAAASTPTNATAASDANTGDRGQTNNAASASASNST
Homeodomain-interacting protein kinase 1 (Homo sapiens), sequence (Q86Z02 whole entry, looked up): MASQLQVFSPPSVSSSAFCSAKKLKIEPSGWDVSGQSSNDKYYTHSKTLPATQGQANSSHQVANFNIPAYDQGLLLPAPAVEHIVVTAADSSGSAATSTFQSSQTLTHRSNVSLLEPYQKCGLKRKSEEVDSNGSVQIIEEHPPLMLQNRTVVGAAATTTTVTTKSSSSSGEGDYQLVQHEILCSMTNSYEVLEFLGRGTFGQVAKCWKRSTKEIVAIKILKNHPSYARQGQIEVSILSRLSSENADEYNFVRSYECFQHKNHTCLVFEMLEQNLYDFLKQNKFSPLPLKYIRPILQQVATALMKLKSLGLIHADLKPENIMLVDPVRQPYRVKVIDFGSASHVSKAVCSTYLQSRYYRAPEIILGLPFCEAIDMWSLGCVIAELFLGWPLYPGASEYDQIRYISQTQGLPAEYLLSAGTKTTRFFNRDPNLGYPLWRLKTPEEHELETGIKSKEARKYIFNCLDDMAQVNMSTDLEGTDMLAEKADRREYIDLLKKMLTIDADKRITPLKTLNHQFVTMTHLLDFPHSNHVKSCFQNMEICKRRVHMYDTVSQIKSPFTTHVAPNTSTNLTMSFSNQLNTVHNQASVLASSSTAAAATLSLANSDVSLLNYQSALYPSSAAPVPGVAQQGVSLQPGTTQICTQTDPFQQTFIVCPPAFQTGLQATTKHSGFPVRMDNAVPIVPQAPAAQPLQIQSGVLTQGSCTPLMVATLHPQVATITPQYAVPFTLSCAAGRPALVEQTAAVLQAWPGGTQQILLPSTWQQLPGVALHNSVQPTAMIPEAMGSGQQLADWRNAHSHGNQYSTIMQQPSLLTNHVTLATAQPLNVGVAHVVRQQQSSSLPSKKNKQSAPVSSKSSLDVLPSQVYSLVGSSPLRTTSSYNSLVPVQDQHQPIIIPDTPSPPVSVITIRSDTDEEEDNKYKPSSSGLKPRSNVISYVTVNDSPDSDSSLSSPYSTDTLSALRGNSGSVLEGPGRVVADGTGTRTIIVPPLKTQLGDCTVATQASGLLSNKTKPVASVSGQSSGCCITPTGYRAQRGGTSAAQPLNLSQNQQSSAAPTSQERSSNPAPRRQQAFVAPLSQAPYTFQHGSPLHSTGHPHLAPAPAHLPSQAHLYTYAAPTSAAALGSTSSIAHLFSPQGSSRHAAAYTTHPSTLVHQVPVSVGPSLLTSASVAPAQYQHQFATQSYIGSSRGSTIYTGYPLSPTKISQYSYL
Dual specificity tyrosine-phosphorylation-regulated kinase 1B (Homo sapiens), sequence (Q9Y463 whole entry, looked up): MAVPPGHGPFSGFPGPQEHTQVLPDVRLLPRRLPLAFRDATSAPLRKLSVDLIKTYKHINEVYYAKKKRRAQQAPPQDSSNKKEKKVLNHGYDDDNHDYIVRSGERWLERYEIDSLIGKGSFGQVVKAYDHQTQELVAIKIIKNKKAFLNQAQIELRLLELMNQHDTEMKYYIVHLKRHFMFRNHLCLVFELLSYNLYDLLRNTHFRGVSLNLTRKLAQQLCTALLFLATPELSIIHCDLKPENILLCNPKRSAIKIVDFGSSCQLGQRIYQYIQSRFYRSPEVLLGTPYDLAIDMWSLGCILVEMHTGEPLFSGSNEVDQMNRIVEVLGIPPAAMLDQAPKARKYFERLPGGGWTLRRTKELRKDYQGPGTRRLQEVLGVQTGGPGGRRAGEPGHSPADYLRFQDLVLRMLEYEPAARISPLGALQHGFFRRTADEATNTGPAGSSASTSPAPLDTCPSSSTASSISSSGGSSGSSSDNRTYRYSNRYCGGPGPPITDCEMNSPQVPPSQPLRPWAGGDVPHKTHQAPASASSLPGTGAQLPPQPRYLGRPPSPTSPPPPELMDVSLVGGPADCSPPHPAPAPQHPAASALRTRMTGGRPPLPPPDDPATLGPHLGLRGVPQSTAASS
Mitogen-activated protein kinase 9 (Homo sapiens), sequence (P45984 whole entry, looked up): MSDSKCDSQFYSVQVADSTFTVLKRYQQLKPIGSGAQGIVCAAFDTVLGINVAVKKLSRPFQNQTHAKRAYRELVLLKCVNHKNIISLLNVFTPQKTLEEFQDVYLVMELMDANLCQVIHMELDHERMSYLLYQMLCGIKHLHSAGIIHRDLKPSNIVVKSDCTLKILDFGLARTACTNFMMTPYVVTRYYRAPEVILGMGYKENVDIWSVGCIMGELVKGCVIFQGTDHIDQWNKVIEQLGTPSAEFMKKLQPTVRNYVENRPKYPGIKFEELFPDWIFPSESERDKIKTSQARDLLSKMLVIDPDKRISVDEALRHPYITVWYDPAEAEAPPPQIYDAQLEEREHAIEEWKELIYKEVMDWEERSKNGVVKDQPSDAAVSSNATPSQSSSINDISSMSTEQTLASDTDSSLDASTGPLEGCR
Glycogen synthase kinase-3 alpha (Homo sapiens), sequence (P49840 2-483 limits assumed): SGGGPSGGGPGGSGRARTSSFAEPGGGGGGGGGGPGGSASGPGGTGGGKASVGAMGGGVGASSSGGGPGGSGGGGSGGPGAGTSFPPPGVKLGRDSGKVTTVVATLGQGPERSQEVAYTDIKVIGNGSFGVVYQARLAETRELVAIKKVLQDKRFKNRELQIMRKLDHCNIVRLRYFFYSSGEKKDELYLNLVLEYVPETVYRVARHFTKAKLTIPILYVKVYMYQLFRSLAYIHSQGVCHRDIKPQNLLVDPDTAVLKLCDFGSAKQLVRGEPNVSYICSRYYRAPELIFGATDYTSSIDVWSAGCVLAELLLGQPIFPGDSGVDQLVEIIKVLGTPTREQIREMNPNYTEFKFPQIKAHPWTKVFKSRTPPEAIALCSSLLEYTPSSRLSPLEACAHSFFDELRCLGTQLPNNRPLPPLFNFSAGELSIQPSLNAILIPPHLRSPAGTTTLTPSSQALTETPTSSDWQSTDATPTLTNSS
Mitogen-activated protein kinase 3 (Homo sapiens), sequence (P27361 whole entry): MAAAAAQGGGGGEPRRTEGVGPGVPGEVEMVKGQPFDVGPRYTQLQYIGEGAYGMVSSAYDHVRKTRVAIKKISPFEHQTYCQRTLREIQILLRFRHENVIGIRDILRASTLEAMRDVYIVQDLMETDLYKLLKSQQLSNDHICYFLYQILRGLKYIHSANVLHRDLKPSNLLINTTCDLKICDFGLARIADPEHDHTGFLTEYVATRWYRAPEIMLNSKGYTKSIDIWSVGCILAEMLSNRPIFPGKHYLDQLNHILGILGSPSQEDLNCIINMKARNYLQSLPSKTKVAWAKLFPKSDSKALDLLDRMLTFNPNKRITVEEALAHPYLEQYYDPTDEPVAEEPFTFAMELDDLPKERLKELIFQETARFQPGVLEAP
Dual specificity protein kinase CLK3 (Homo sapiens), sequence (P49761 whole entry, looked up): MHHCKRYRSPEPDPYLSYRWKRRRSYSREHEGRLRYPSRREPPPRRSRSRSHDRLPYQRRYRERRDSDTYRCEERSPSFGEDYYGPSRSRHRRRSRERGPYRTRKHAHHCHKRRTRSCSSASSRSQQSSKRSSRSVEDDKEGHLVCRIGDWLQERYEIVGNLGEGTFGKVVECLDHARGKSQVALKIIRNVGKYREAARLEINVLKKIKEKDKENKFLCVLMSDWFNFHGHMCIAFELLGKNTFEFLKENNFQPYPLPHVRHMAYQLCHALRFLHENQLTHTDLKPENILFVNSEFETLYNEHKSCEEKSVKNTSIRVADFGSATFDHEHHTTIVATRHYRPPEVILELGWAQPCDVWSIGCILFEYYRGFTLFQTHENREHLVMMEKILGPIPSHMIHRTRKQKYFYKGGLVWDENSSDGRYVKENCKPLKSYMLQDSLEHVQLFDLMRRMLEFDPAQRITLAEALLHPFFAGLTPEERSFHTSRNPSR
Mitogen-activated protein kinase 1 (Homo sapiens), sequence (P28482 whole entry): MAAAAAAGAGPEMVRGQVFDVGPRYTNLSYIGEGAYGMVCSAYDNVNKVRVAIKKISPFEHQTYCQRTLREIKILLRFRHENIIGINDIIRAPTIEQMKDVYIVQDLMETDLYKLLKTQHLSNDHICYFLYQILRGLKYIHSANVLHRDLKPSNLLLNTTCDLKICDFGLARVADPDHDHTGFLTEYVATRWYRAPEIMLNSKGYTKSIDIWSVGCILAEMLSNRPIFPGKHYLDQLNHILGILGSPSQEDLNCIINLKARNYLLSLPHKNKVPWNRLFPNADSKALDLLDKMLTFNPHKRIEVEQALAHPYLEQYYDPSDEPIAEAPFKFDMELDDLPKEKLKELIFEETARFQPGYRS

As to `NC(=O)c1cc(-c2ccc(F)cc2)cc(-c2ccncc2)c1N`, the inhibition was 0.95% in test [1]; 1.07% in [2]; 3.02% in [3]; -0.78% in test [4]; -1.19% in test [5]; 3.58% in test [6]. Further, the inhibition in test [7] came to 5.04%; in [8], 1.24%; in [9], 1.03%; in test [10], 0.05%; in test [11], 1.12%; in test [12], 1.44%. The inhibition in test [13] is 0.21%; in test [14] it was -0.23%; in [15], 2.98%; in [16] it was 3.69%; in test [17], 2.06%; in test [18], 4.92%. For the same compound, the inhibition amounted to 5.18% in [19] and 3.25% in test [20].

With `Fc1ccc(-c2nc3n(c2-c2ccncc2)CCS3)cc1`, the inhibition was -2.32% in test [1]; 0.54% in test [2]; 0.87% in test [3]; -3.06% in test [4]; -3.89% in test [5]; 2.91% in test [6]. Also, the inhibition in test [7] was 2.31%; in test [8], -0.87%; in [9], 3.8%; in [10], -1.43%; in test [11], 7.8%; in test [12], -4.87%. In addition, the inhibition was -3.92% in test [13]; 0.39% in test [14]; 1.1% in [15]; 7.66% in test [16]; 25.9% in test [17]; 3.06% in test [18]. The results for the inhibition in test [19] and in [20] were 5.59% and 2.96%, respectively.

Turning to `COc1cc(C)c(N(C)C(=O)CN(C)C)cc1Nc1nc(Nc2cccc(F)c2C(N)=O)c2cc[nH]c2n1`, the inhibition is -1.03% in [1]; 2.09% in [2]; 15.2% in [3]; -1.79% in test [4]; 13.1% in [5]; 2.31% in test [6]. The inhibition in test [7] was 1.64%; in [8] it was -2.99%; in test [9] it was -1.13%; in test [10] it was -3.79%; in test [11], -3.33%; in test [12] it was -4.07%. Besides, the inhibition was 2.02% in test [13]; 0.06% in test [14]; 4.88% in test [15]; 1.42% in test [16]; 2.97% in [17]; 0.6% in test [18]. In addition, the inhibition in test [19] was found to be 3.4%; in test [20], 2.26%.

As for `CN(C)c1ccc2c(c1)/C(=C/Nc1ccc(S(N)(=O)=O)cc1)C(=O)N2`, the inhibition was found to be 3.39% in test [1]; 7.43% in test [2]; 33.4% in [3]; 4.54% in [4]; 24.5% in [5]; 1.54% in test [6]. Also, the inhibition in test [7] was 4.74%; in [8] it was 8.28%; in [9], 21.6%; in test [10], 6.03%; in test [11] it was 24.2%; in test [12] it was 0.15%. For the same compound, the inhibition in test [13] was 12%; in [14], -0.09%; in [15], 6.94%; in test [16], 3.27%; in test [17], 2.71%; in test [18], 1.12%. The inhibition in [19] came out at 2.53%; in [20], 0.06%.

With `CN1CCN(CCCNc2nc3ccc(Oc4ccc(NC(=O)Nc5cc(C(F)(F)F)ccc5F)cc4)cc3[nH]2)CC1`, the inhibition is -3.62% in [1]; -4.06% in test [2]; -2.54% in test [3]; -2.52% in test [4]; -2.58% in [5]; 0.8% in test [6]. The inhibition in [7] was -0.19%; in test [8], -2.85%; in test [9], 0.59%; in test [10], -2.95%; in test [11], -1.5%; in test [12], -6.94%. The inhibition is -3.43% in [13]; 6.45% in [14]; 40.6% in test [15]; 3.11% in test [16]; 8.71% in test [17]; 1.47% in [18]. In addition, the inhibition in [19] was found to be 0.12%; in test [20], 1.55%.

Regarding `COc1cc(Nc2ncc3c(C)nc(-c4cccc(C(F)(F)F)c4)n3n2)cc(OC)c1OC`, the inhibition in test [1] amounted to 2.91%; in test [2], 4.11%; in test [3] it was 29.8%; in [4], 0.38%; in [5], 11.2%; in test [6], 2.73%. The inhibition in [7] is 3.63%; in [8] it was 2.88%; in test [9], 13.8%; in [10], 4.09%; in [11], 28.1%; in test [12] it was 4.84%. Further, the inhibition in test [13] amounted to 26.8%; in test [14], 1.83%; in [15], 9.08%; in test [16], 0.45%; in test [17] it was 4.58%; in [18], 5.55%. The results for the inhibition in test [19] and in [20] were 13% and 4.86%, respectively.
